Growth data for 40 compounds are collected here from PubChem BioAssay (NCI).

This is part of a sample that, as a whole, favours compounds with a hit. Of some 83,000 tested, about 20% had one in any assay.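 Values shown are percent growth following 48 h exposure of cells in 96-well plates to a single concentration of compound; below 10 was considered active.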 Calls of active or inactive are those of the source.

For this experiment, the system named is HL-60(TB) leukemia. Put plainly: NCI-60 one-dose screen, 48 h (100 = growth as untreated, 0 = no growth, -100 = all killed). As to conditions: 10 µM unless noted.
Take `CC(C)[C@H]1COC(=O)N1[C@@H]1C(=O)N([C@@H](CCC(=O)N2CCN(C3CCCC3)CC2)C(=O)N[C@@H]2CCCc3ccccc32)[C@@H]1/C=C/c1cccc(Cl)c1`: the growth was 5.13% (active). Consider `Cc1cc(O)cc(-c2nn(C)cc2-c2cc(N3CCOCC3)nc(-c3cccnc3)n2)c1`, for which the growth is 14.8% (inactive). In the case of `Cc1c(-c2ccc(-c3ccccc3F)cc2)nc2ccc(F)cc2c1C(=O)O`, the growth was 5.22% (active). With `COc1cccc(-c2nc3sccn3c2-c2ccnc(NCCN3CCCN(C)S3(=O)=O)n2)c1`, the growth is 105% (inactive). Turning to `CC(=O)OC[C@H]1O[C@@H](n2c(=O)cc(N)[nH]c2=O)C(OC(C)=O)[C@@H]1OC(C)=O` (stereo not given in full), the growth is 107% (inactive).

Take `CCCCCCCCn1ccc2cc(NC(=O)CN=[N+]=[N-])ccc21`: the growth is 102% (inactive). As to `Cn1c(=O)[nH]c2ccccc2c1=O`, the growth was 111% (inactive). For the compound `COc1cc(/C=C/C(=O)c2ccc(Nc3ncnc4ccccc34)cc2)cc(OC)c1`, the growth was 55.5% (inactive). For `CCCCCN1C=C/C(=C\C(=O)N(C)c2ccccc2Br)c2ccccc21` the value was 76.9% (inactive); for `CCCCCCCCCCCCCC/C=C\C(CC(=O)O)C(=O)O` (stereo not given), 72.4% (inactive). Take `O=C(/C(=C/c1ccc([N+](=O)[O-])cc1)SCc1ccc(F)cc1)c1ccc(F)cc1`: the growth is 68.8% (inactive). As for `COc1ccc2[nH]c(C(=O)OCc3ccc4c(Br)cc(Br)c(O)c4n3)cc2c1`, the growth was -32.7% (active). In the case of `COC(=O)/C=C1/SC(=Nc2ccc([N+](=O)[O-])cc2)N(CCc2c[nH]c3ccc(O)cc23)C1=O`, the growth is 32.2% (inactive). As to `O=C(Nc1cccc(Cl)c1)c1ccc(Cl)cc1Cl`, the growth was 92% (inactive). For `O=C(c1ccc(F)cc1)C1CCN(CCn2c(=O)[nH]c3ccccc3c2=O)CC1` the value was 97.3% (inactive); for `Cc1cc2nc(-c3ccccc3)c(-c3ccccc3)nc2cc1C`, 48.3% (inactive); for `O=C1c2ccccc2C(=O)c2c1c(C(=O)NCc1ccccc1)c1ccccn21`, 88.7% (inactive). Take `COc1ccc(/C=C2\c3cc(OC)c(OC)c(OC)c3CC[C@@H]2O)cc1F`: the growth is -22.4% (active).

Consider `Cc1nc(Nc2ccc(NC(=S)Nc3ccccc3)cc2)c2ccccc2n1`, for which the growth is 86.4% (inactive). Regarding `CC(=O)n1nc(C(=O)OC(C)(C)C)c2cc(F)c(F)cc21`, the growth was 103% (inactive). For `CN(C)c1ncc(C#Cc2c(F)cccc2F)c2ccccc12` the value was 59.9% (inactive). Turning to `CN1CCN(Cc2cc(NC(=O)c3cccc(C#Cc4cccc5[nH]nc(N)c45)c3)cc(C(F)(F)F)c2)CC1`, the growth was 0.0221% (active). With `C/C(=C(\c1ccc(OCCN2CCOCC2)cc1)c1ccc(OC(=O)C2CCCCC2)cc1)c1ccc(Cl)cc1` the figure was 96.4% (inactive). For the compound `Cc1nc(N)nc(SCc2ccccc2)c1Br`, the growth is 53.2% (inactive). As for `O=c1[nH]c(NCc2nnnn2-c2ccc(Br)cc2)nc2sc3c(c12)CCCC3`, the growth is 103% (inactive). As for `O=C1c2c(c3c4cccc(F)c4[nH]c3c3ccc4ccccc4c23)C(=O)N1O`, the growth was 31% (inactive). On to `O=C(Nc1ccccc1Cl)c1ccc(NC2=C(Cl)C(=O)N(C3CCCCC3)C2=O)cc1`, for which the growth is -36.7% [30 µM] (active). With `COc1cc2oc3cc(C)oc(=O)c3c2cc1OC` the figure was 80.3% (inactive); with `CN1CCN(Cc2ccc(NC(=O)c3cncc(C#Cc4c(N)ncc5ccc(F)cc45)c3)cc2C(F)(F)F)CC1`, 17.4% (inactive).

Take `COc1ccc2cc(-c3cc(OC)c(OC)c(OC)c3)c(=O)oc2c1`: the growth was 55.3% (inactive).

For `O=C1/C(=C/c2ccccc2[N+](=O)[O-])COc2ccc(O)cc21`, the growth was -8.06% (active). For the compound `O=C(Nc1ccccc1)Nc1ccc(C(=O)/C=C/c2ccc(N3CCCC3)cc2)cc1`, the growth is 35.2% (inactive). For `CC(=O)OCCC(C)CCC=C(C)C` (stereo not given), the growth is 108% (inactive). With `COc1ccc2nc(Cl)c(/C=C/C(=O)c3ccc(NC(=O)CSc4nnc(-c5ccc(Cl)c(Cl)c5)n4-c4ccccc4)cc3)cc2c1`, the growth is 73.1% (inactive). On to `COc1nccc2c(Sc3ccccc3)nc(N)nc12`, for which the growth was 97.6% (inactive). For `COc1ccc(-c2c(C)nn3c(NCCN4CCOCC4)cc(C)nc23)cc1OC`, the growth was 107% (inactive). With `O=C1NC(=O)C(=Cc2cc(-c3ccc(Cl)cc3)n(-c3ccccc3)n2)C(=O)N1` the figure was 89.5% (inactive); with `Cc1c(C(N)=O)sc2ncn(Cc3ccccc3)c(=O)c12`, 118% (inactive); with `CN=C(N)N/N=C(\C)c1ccc2c(c1)Cc1cc(/C(C)=N/NC(N)=NC)ccc1-2`, -23.2% (active).

For the compound `O=C1NC(=O)C(c2coc3cc(Br)ccc23)=C1c1c[nH]c2ccccc12`, the growth was 13.1% (inactive).
